The test system of this test is Madurella mycetomatis MM55. Nature of the test: percent growth relative to solvent control; higher = less inhibition, active = 20 or less. As to conditions: 100 µM; 7 days.
As to `NS(=O)(=O)c1cncc(-c2ccc3nccc(-c4cn[nH]c4)c3n2)c1`, the percent growth is 143% (inactive).

In the case of `CCc1nc2ccc(C(=O)NCc3ccc4c(c3)OCO4)cn2c1N(C)Cc1cccs1`, the percent growth is 44% (inactive).

Turning to `Cc1cc(O)nc(-n2nc(C)cc2C)n1`, the percent growth is 66.4% (inactive).

Take `CC(C)(C)c1cc(C(=O)N2CCN(c3nccnc3C#N)CC2)n(Cc2ccccc2)n1`: the percent growth is 56.8% (inactive).

As to `CN(C(=O)c1cc2c(-c3cncnc3)cccc2[nH]1)c1ccccc1`, the percent growth was 51.3% (inactive).

Consider `Cc1nn(C)cc1C(C)Nc1nncc(-c2ccc(C(F)(F)F)cc2)n1` (stereo not drawn), for which the percent growth was 61.9% (inactive).

Turning to `CCN(CC)S(=O)(=O)c1ccc(Cl)c(C(=O)Nc2ccc3nc(C)sc3c2)c1`, the percent growth was 119% (inactive).

Take `C[C@H](C(N)=O)N1CCCC[C@@H]1c1ccc(OCc2cccc(F)c2)cc1`: the percent growth is 92% (inactive).

For the compound `O=C(NC1CCCCC1)N1CCN(Cc2ccc3c(c2)OCO3)CC1`, the percent growth was 74.6% (inactive).

For `CCCS(=O)(=O)N1CCC(CO)(Cc2ccccc2C(F)(F)F)CC1`, the percent growth was 37.4% (inactive).

Regarding `Nc1ncnc2c1ncn2C[C@@H](O)[C@@H](O)C(=O)O`, the percent growth was 134% (inactive).

As for `COc1ccc(Oc2ccc([C@@H](C)N(C)c3ncc4c(N)nc(N)nc4n3)cc2)cc1`, the percent growth was 0.491% (active).

As for `O=C(Nc1ccc(F)c(-c2nc3cc(-c4ccccc4)cnc3[nH]2)c1)N1CCCC1`, the percent growth is 95.8% (inactive).

For `CC1CCCCN1C(=O)NCCc1coc(-c2ccc(F)cc2)n1` (stereo not drawn), the percent growth was 70% (inactive).

Regarding `CNC(=O)c1cc(S(=O)(=O)N2CCN(c3ccccn3)CC2)cs1`, the percent growth is 143% (inactive).

`CN1CCN(c2nccc3nc(-c4ccc(F)c(F)c4)[nH]c23)CC1`: the percent growth was 52.1% (inactive).

As to `CNC(=O)CNc1nc(-c2ccccn2)nc2scc(-c3ccccc3)c12`, the percent growth was 30.8% (inactive).

As to `CO[C@H]1/C=C/O[C@@]2(C)Oc3c(C)c(O)c4c(O)c(/c(=C/NN5CCN(C)CC5)c(O)c4c3C2=O)=N\C(=O)/C(C)=C\C=C/[C@H](C)[C@H](O)[C@@H](C)[C@@H](O)[C@@H](C)[C@H](OC(C)=O)[C@@H]1C`, the percent growth was 92.6% (inactive).

For `O=C(C1CCN(c2nnnn2-c2ccccc2)CC1)N1CCc2ccccc2C1`, the percent growth was 56.4% (inactive).

For `CCC(Sc1nc2ccccc2o1)C(=O)Nc1nnc(C)s1` (stereo not drawn), the percent growth is 40.9% (inactive).

As for `CNc1snc(C)c1C(=O)NCCOc1ccc(OC)cc1`, the percent growth is 92.2% (inactive).

Turning to `COc1ccc(-c2nn(C(C)C)c3ncnc(N)c23)cc1OC`, the percent growth was 22.9% (inactive).

In the case of `COc1ccc(N(CCc2cccc(C)n2)C(=O)C2CCCCC2)cc1`, the percent growth is 28% (inactive).

In the case of `O=C(NCCN1CCCC1)c1cc(NCCCCN2CCC(F)(F)CC2)nc2ccc(Cl)cc12`, the percent growth is 61.8% (inactive).

For `O=C(CCC1CCCCC1)Nc1cccc(-c2nnc(-c3ccco3)o2)c1`, the percent growth was 96.1% (inactive).

As for `Cc1ccc(C(=O)Nc2ccc(S(=O)(=O)O)c3cc(S(=O)(=O)O)cc(S(=O)(=O)O)c23)cc1NC(=O)c1cccc(NC(=O)Nc2cccc(C(=O)Nc3cc(C(=O)Nc4ccc(S(=O)(=O)O)c5cc(S(=O)(=O)O)cc(S(=O)(=O)O)c45)ccc3C)c2)c1`, the percent growth was 141% (inactive).

`Cc1nn2c(O)c3c(nc2c1-c1ccc(F)cc1)CCCC3`: the percent growth is 113% (inactive).

Turning to `O=C(OCc1ccccc1)N1CCC(c2cc(-c3ccncc3)c(-c3ccc(F)cc3)[nH]2)CC1`, the percent growth is 117% (inactive).

`O=C(C1CCN(c2nnc(-n3cccc3)s2)CC1)N1CCC(Cc2ccccc2)CC1`: the percent growth is 108% (inactive).

Consider `CNC(=O)C1Cc2c([nH]c3cc(Cl)ccc23)C2(CCN(CCc3ccccc3)CC2)N1` (stereo not drawn), for which the percent growth is 70% (inactive).

On to `NC(=O)c1cc(-c2ccsc2)ccc1OCCOc1ccccc1`, for which the percent growth was 103% (inactive).

For `CC(C)n1ncc2c(C(=O)NCC(c3cccs3)N3CCOCC3)cc(-c3ccccc3)nc21` (stereo not drawn), the percent growth was 76% (inactive).

For `Cc1ccc(-c2cc(C(=O)Nc3cccnc3)c3cc(Br)ccc3n2)cc1`, the percent growth is 90.5% (inactive).

As to `CCn1cnc2c(Nc3cc(F)cc(F)c3)nc(C#N)nc21`, the percent growth is 95.2% (inactive).

For `CNc1cc(C)nc(C2CN(C(=O)c3n[nH]c4ccccc34)CCO2)c1` (stereo not drawn), the percent growth is 103% (inactive).

Turning to `COCC(C)NC(=O)CSc1ncnc2sc(-c3ccccc3)cc12` (stereo not drawn), the percent growth is 64.9% (inactive).

In the case of `COc1ccc(S(=O)(=O)Nc2ccc(CN3CCN(C(=O)c4cccc(C#N)c4)CC3)cc2)cc1`, the percent growth is 113% (inactive).

Regarding `CCOc1ccccc1C(=O)Nc1cccc(-c2nc3ncccn3c2C)c1`, the percent growth is 97.2% (inactive).

The values above are taken from the supplement of paper PMC5940239.
